MIN6 prolif: inducers of beta-cell replication in MIN6 cells | MIN6 cells proliferation, ATPlite luminescence, 48 h; cells starved in 0.2% serum; 100% = growth in 10% serum | proliferation, % at 10 µM | hit rate 0.29% among 330,000 | AID 2380;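 active = compounds whose signal lies at least 3.5 SD above the mean of all wells on their plate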;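 also: 0% = DMSO-treated cells in low-serum medium and 100% = 10% serum control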
p-CIP stab down: lowers stability of the mouse p/CIP coactivator protein. Q05BA5. F442A p/CIP-EGFP cells, EGFP fluorescence, 16 h. decrease of EGFP signal, % at 10 µM. hit rate 0.01% among 290,000. AID 1984;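 active = EGFP signal decrease of at least 30% at 10 µM or well 3 SD below plate mean, unless failing retest; inactive = the rest, including hits failing retest or dose response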
Target sequence (Q05BA5 1-1403): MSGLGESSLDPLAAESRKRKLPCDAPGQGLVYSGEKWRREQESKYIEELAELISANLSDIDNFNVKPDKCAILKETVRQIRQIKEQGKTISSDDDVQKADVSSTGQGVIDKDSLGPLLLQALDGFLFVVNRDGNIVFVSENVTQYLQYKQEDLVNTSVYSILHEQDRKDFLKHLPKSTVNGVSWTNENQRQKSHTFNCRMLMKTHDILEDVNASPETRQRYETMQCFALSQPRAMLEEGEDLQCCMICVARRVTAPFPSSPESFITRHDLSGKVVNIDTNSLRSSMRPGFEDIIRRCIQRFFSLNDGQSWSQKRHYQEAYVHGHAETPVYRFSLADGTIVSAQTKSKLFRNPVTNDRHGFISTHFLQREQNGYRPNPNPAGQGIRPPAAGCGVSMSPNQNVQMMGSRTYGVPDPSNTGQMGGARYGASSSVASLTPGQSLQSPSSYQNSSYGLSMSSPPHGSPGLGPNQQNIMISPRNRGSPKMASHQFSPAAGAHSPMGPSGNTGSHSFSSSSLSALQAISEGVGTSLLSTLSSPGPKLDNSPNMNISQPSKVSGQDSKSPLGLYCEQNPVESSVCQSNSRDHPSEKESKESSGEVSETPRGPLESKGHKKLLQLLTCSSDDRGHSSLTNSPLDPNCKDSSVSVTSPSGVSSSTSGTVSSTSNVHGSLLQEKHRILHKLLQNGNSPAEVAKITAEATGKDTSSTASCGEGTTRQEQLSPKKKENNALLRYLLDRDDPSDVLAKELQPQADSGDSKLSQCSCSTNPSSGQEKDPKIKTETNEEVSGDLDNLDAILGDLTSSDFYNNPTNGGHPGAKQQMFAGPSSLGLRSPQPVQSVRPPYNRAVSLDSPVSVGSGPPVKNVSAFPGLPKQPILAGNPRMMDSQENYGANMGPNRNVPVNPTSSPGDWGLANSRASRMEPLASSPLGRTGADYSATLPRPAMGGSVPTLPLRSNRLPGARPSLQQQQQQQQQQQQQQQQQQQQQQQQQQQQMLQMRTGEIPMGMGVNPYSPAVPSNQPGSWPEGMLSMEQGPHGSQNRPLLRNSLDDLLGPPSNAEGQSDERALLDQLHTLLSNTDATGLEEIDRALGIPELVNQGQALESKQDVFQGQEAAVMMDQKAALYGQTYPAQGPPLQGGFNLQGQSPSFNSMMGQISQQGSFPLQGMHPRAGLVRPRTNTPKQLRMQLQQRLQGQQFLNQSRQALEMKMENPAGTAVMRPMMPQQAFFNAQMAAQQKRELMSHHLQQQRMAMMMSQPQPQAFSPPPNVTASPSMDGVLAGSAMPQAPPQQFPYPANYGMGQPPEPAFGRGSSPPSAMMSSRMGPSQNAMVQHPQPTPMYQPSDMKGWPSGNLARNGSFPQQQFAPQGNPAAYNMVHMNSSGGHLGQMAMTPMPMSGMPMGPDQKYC
Cardio protect: modulators protecting cardiomyocytes from myocardial damage. H9c2 cardiomyocytes, H2O2 injury protection, ATPLite, 2 h. AID 588492. hit rate 0.63% among 360,000. protection from H2O2 cell death, % at 20 µM;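 active = compounds giving at least 50% protection of heart cells from peroxide-induced death in the single-dose screen, raw or plate-pattern-corrected value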;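 also: 0% = DMSO wells with peroxide and 100% = DMSO wells without peroxide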
HSV augment: HSV replication enhancement | hit rate 0.005% among 220,000 | maximum fold increase | HSV replication augmentation in cells, fold increase; in the data active = maximum fold increase above about 1.5; tested in PC3 cells
V-ATPase pHluor: yeast V-ATPase proton transport regulation by pHLuorin; response, % at 10 µM; hit rate 0.37% among 350,000; AID 504577; S. cerevisiae, pHLuorin cytosolic pH fluorescence; in the data active = response mostly above about 7.3%, no sharp cut-off; inactive = mostly below about 5.4%; also: actives read high
Yeast superoxide: lowers age-related superoxide in aged yeast cells; S. cerevisiae aged cells, superoxide DHE fluorescence; hits give low values; superoxide response (% of plate mean), % at 10 µM; hit rate 0.18% among 330,000; AID 2690;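 active = superoxide response under a set limit, about three screen SD below normal, cut at about 65% in these data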;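 also: yeast aged for seven days with compound at 30 °C before DHE staining; 100% = average MFI of all compound-treated wells on the plate with controls excluded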
Active calls of the source: *; i = inactive; nt = no result given. In the library only some 1.4% were active in any assay of this set; here they are far more common.

SMILES	MIN6 prolif	p-CIP stab down	Cardio protect	HSV augment	V-ATPase pHluor	Yeast superoxide
Nc1c2c(nc3ccccc13)CSCC2	-2	nt	7	nt	1	93
CC1CN(C(=O)N2CCCCC2)CCN1C(=O)N1CCCCC1 (configuration not stated)	-2	2	-1	i	1	127
CN1CCN(C2=C(Cl)C(=O)C(c3cnc(N4CCCCC4)s3)=C(Cl)C2=O)CC1	-6	-16	-19	i	17*	104
Oc1cccc(C=NCc2ccccc2)c1O	-5	-1	30	i	-4	90
CCC(NC(=O)Nc1nnc(C(F)(F)F)s1)(C(F)(F)F)C(F)(F)F	-5	30*	-31	i	-4	114
CCOC(=O)c1c(C)[nH]c(O)c1C=Nc1ccc(Cl)cc1	-3	11	52*	i	3	93
CC1(C)CC(=O)C2=C(C1)Nc1ccccc1S2	-1	8	1	i	0	78
CCOC(=O)N1CCC(N2C(=O)c3ccccc3C2Nc2cc(OC)c(OC)c(OC)c2)CC1 (configuration not stated)	0	0	117*	i	2	92
COc1cc(/C=N/NC(=O)c2ccncc2)ccc1OC(=O)c1ccccc1Cl	-3	-7	74*	i	-3	117
O=C(Nc1nnc(-c2cccs2)o1)c1cccc(Oc2ccccc2)c1	-6	-13	53*	i	1	97
Oc1c(C(c2ccc(Cl)cc2)N2CCCC2)cc(Cl)c2cccnc12 (configuration not stated)	-6	6	72*	i	-3	102
CCC(=O)N1CCN(c2ccccc2NC(=O)c2ccc(-c3cccc([N+](=O)[O-])c3)o2)CC1	2	-4	107*	i	-1	85
COc1cccc2cc(-c3cc(=O)oc4ccc(OCC(C)=O)cc34)oc12	-1	-11	63*	nt	4	119
Clc1cccc(-c2nnc3sc(-c4ccc5c(c4)OCO5)nn23)c1	nt	0	nt	nt	nt	nt
CCn1c(O)c(/C=N/N=C2CCCC2)c2ccc(C3=NNC(=O)CC3)cc21	-5	2	57*	i	2	90
COc1ccc(/C=C/C(=O)Nc2ccccc2C(=O)O)cc1OC	-3	2	-20	i	0	108
CCC(=O)N1CCCC(C)(C(=O)Nc2ccc(C)c(C)c2)C1 (configuration not stated)	nt	nt	5	nt	nt	nt
COc1cc(Nc2ncnc(N)n2)cc(OC)c1OC	0	2	8	i	-5	102
CNC(=O)c1ccc(Nc2nnc(-c3ccc(C(N)=O)cc3)c3ccccc23)cc1	-1	0	12	nt	0	92
CCOc1cc(C(=O)NCCC(=O)N2CCC3(CC2)NCCc2[nH]cnc23)cc(OCC)c1OCC	0	4	5	nt	-1	108
N#C/C(=C/c1ccncc1)c1nc2ccccc2c(=O)[nH]1	-1	1	-1	i	3	100
O=C(O)Cc1ccc2ccc3ccccc3c2c1	-2	nt	4	nt	0	112
O=C1c2ccccc2C(=O)N1/N=C/c1ccc(O)c(O)c1	-2	-7	62*	i	0	103
COc1cc(/C=N/NC(=S)Nc2cccc(Cl)c2C)ccc1OCC(=O)N1CC(C)OC(C)C1 (configuration not stated)	-1	-10	55*	i	-3	117
COC(=O)C(O)(NC(=O)NC(C)=O)C(F)(F)F (configuration not stated)	0	-6	2	i	14*	104
SMILES	MIN6 prolif	p-CIP stab down	Cardio protect	HSV augment	V-ATPase pHluor	Yeast superoxide
CCCNC(=O)c1onc(CSc2ccccn2)c1C(=O)NCCC	-4	0	0	i	22*	96
Cc1[nH]n2c(=O)cc(C(C)C)nc2c1-c1ccccc1	-2	8	17	nt	-1	91
O=C(/C=C/c1cccc([N+](=O)[O-])c1)Nc1cccc(NC(=O)c2cccs2)c1	-5	-2	81*	i	-3	97
O=C1OCCC1Sc1nnc(-c2ccc(Cl)cc2Cl)o1 (configuration not stated)	-1	6	-9	i	2	84
COc1ccc(S(=O)(=O)NCC(=O)N(CC(=O)NCC2CCCO2)Cc2ccc(F)cc2)cc1 (configuration not stated)	-2	-13	-6	nt	-5	109
COc1ccc(/C=N/NC(=O)C(=O)/C=C2\NC3(CCCC3)Cc3ccccc32)cc1	-1	-12	0	i	2	84
Cc1ccc(C)c(OCCC(=O)Nc2ccc3c(c2)OCO3)c1	0	nt	-12	nt	0	104
COC(=O)[C@@]12CCCCN1[C@H](c1ccc(-c3cc(C(C)=O)cs3)c(OC)c1)[C@H]1C(=O)N(C)C(=O)[C@H]12	1	nt	31	nt	3	108
CC(C)(C)C(=O)Nc1cccc(-c2nnc(-c3cccc(NC(=O)C(C)(C)C)c3)o2)c1	0	0	64*	i	5	101
COc1ccc(C)cc1NC(=O)CSc1ccc(-c2sc(C)nc2C)nn1	-4	-15	-6	nt	4	89
O=C(Nc1nnc(-c2ccc3c(c2)CCCC3)o1)c1ccccc1	-6	-7	52*	i	-1	110
Cc1cc(N=Cc2c(O)ccc3ccccc23)no1	-2	1	13	i	2	113
O=C(CSc1ccc2nnc(-c3ccc(F)cc3)n2n1)N1CCCc2ccccc21	-1	-23	80*	i	-5	102
O=C1OCCN1C(=O)[C@H]1[C@H](c2ccc([N+](=O)[O-])cc2)C(c2cccc(Cl)c2)=NN1c1ccc(Br)cc1	nt	nt	51*	nt	1	111
Cc1c(C(=O)O)cccc1-n1c(C)cc(/C=N/Nc2ccc([N+](=O)[O-])cn2)c1C	-5	2	-6	i	16*	93
O=c1cc(-c2ccc([N+](=O)[O-])cc2)c2ccc(O)cc2o1	-1	-14	60*	i	0	103
CC(=O)C1=C(C)OC(N)=C(C#N)C1c1cc2cccc(C)c2nc1Cl (configuration not stated)	-3	-1	6	i	0	92
CCN(CC)C(=O)C1=C(C)N(Cc2ccc(C(C)(C)C)cc2)C(=O)C(CC(=O)NC(c2ccccc2)c2ccccc2)C1 (configuration not stated)	nt	nt	-2	nt	-1	nt
O=S(=O)(Nc1nc2ccccc2nc1Cl)c1cccc(C(F)(F)F)c1	5	-15	-7	nt	-5	114
CC(C)/C=C/C(=O)N1CCC(N2CCC(C(=O)NCC3CCCO3)CC2)CC1 (configuration not stated)	nt	nt	4	nt	0	nt
NC(=O)COC(=O)c1cccc(S(=O)(=O)N2CCCCC2)c1	5	8	0	i	0	107
O=[N+]([O-])c1cc2no[n+]([O-])c2cc1N1CCCCC1	nt	nt	-14	nt	42*	nt
CCN(Cc1ccccc1)C(=O)c1cc2c(=O)oc3ccc(C)cc3c2s1	1	-7	97*	i	0	96
CCCCC/C=C/C1=CC(=O)C[C@H](c2ccc(OC)c(OC)c2)C1	-6	nt	-14	nt	4	96
Cc1ccc(S(=O)(=O)N2CCOCC2)cc1NC(=O)CNc1ccccc1N1CCCC1=O	1	nt	-4	nt	22*	nt
CNC1(C(N)=O)CCNCC1	-4	39*	0	i	0	106
COc1ccccc1C1CCN(c2cc(O)ccc2[N+](=O)[O-])CC1	0	-4	-7	i	2	120
COc1cccc(OC)c1C(=O)OCC(=O)NCC(C)C	-1	1	7	i	0	105

Assay outcomes as filed in PubChem.
